Laboratory results as given in article PMC7862700, “An all-to-all approach to the identification of sequence-specific readers for epigenetic DNA modifications on cytosine”.

What was measured:
Experiment in all cases: DAPPL (digital affinity profiling via proximity ligation, sequencing); 10 mM Tris-HCl pH 7.5, 50 mM NaCl, 1 mM DTT, 4% glycerol, room temperature, 30 min; GST-TFs on glutathione beads, 16-mer random dsDNA library, 0.1% formaldehyde crosslink after washing; high values mean tight binding
Settings in all cases: protein: recombinant; tags: N-terminal GST; dsDNA, one strand shown
[1] = target: T1, FLI1 (Homo sapiens, UniProt Q01543 1-452)
T1 sequence: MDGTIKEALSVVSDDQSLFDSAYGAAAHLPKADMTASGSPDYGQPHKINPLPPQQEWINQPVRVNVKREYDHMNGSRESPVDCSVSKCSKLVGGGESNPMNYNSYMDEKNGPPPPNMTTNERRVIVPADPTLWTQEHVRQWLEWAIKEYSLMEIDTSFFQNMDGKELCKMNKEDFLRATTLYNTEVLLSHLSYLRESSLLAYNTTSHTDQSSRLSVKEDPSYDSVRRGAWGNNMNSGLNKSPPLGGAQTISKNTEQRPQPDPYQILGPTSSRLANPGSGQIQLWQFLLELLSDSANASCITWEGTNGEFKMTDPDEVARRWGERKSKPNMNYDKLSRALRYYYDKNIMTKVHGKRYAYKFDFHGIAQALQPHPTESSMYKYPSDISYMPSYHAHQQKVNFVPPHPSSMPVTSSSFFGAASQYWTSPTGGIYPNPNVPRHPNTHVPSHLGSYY
Summary of the method: (§1)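 Yeast served to express human transcription factors as GST fusions, which were then captured on glutathione beads and labelled with DNA barcodes. Pooled with a tag-only sample, they were incubated with 200 nmole of a 16-mer random double-stranded DNA library for 30 min at room temperature in Tris/NaCl/DTT/glycerol buffer, washed, crosslinked with 0.1% formaldehyde, ligated by proximity, amplified by PCR and sequenced. Dividing each hexamer's read frequency for a factor by its frequency for the tag-only sample gives the binding signal.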

[2] = target: T2, ELK1 (Homo sapiens, UniProt P19419 1-428)
T2 sequence: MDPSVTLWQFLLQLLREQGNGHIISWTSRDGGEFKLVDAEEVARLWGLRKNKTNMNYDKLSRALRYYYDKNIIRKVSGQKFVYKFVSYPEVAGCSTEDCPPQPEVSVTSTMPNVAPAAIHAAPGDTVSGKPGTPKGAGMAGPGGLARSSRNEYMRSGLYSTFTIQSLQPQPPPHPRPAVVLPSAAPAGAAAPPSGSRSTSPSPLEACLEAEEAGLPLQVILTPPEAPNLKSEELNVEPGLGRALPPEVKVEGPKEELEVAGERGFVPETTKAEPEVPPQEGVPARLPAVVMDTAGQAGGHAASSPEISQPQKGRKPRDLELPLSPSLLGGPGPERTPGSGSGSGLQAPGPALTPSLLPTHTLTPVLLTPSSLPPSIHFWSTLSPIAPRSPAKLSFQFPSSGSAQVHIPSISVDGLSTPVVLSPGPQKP
Summary of the method: as §1

[3] = target: T3, GABPA (Homo sapiens, UniProt Q06546 1-454)
T3 sequence: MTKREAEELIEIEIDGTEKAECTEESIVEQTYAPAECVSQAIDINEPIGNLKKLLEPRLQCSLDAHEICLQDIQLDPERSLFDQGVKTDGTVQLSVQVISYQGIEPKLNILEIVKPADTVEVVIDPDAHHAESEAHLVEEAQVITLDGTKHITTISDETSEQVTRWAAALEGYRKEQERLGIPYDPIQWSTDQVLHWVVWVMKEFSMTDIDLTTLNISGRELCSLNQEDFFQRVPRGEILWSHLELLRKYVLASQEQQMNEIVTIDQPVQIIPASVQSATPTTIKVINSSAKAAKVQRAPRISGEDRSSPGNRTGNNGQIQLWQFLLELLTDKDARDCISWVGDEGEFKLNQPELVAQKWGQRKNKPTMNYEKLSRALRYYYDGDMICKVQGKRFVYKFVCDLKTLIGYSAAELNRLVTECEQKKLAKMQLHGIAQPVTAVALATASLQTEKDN
Summary of the method: as §1

[4] = target: T4, ERG (Homo sapiens, UniProt P11308 1-479)
T4 sequence: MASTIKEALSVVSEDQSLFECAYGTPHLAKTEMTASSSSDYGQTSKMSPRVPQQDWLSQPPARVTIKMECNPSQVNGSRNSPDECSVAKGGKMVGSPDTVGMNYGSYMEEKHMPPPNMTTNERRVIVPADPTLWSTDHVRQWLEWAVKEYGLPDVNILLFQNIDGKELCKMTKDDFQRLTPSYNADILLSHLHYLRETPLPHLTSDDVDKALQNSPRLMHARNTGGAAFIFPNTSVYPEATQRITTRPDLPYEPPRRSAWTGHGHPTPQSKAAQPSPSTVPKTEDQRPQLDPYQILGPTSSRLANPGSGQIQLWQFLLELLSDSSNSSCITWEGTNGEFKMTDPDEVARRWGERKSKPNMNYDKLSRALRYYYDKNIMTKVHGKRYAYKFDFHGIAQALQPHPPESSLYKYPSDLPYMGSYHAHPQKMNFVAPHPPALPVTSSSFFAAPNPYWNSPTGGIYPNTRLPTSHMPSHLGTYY
Summary of the method: as §1

[5] = target: ELF1 (Homo sapiens, UniProt P32519 1-619)
Summary of the method: as §1

[6] = target: T5, EHF (Homo sapiens, UniProt Q9NZC4 1-300)
T5 sequence: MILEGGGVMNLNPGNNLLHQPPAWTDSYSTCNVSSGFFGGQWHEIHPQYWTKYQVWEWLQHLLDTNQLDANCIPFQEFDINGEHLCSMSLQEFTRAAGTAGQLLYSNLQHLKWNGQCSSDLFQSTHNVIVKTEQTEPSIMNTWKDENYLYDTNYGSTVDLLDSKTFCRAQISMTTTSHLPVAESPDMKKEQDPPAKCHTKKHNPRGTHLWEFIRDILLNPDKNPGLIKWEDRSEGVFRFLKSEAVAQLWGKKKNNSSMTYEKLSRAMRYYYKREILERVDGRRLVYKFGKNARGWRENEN
Summary of the method: as §1

[7] = target: SPI1 (Homo sapiens, UniProt P17947 1-270)
Summary of the method: as §1

[8] = target: SPIB (Homo sapiens, UniProt Q01892 1-262)
Summary of the method: as §1

[9] = target: T6, ELK3 (Homo sapiens, UniProt P41970 1-407)
T6 sequence: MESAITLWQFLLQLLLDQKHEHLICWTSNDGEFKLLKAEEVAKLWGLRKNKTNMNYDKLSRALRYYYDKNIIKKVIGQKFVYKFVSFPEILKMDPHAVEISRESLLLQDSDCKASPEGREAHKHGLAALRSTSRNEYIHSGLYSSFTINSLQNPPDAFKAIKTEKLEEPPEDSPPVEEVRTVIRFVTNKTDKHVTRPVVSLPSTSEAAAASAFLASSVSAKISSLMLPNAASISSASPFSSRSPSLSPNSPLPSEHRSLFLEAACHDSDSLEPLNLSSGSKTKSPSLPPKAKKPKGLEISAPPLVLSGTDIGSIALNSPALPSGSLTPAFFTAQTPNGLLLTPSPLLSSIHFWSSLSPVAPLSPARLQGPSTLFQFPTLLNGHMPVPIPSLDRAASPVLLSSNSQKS
Summary of the method: as §1

Sequence of SPIB (Q01892 whole entry): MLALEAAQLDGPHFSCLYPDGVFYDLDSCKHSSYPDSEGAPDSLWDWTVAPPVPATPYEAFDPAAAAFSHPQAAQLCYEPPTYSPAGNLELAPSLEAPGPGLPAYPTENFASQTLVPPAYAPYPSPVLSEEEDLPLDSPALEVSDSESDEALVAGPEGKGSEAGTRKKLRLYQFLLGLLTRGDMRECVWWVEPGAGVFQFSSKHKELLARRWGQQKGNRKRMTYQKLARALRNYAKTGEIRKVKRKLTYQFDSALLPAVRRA
Sequence of ELF1 (P32519 whole entry): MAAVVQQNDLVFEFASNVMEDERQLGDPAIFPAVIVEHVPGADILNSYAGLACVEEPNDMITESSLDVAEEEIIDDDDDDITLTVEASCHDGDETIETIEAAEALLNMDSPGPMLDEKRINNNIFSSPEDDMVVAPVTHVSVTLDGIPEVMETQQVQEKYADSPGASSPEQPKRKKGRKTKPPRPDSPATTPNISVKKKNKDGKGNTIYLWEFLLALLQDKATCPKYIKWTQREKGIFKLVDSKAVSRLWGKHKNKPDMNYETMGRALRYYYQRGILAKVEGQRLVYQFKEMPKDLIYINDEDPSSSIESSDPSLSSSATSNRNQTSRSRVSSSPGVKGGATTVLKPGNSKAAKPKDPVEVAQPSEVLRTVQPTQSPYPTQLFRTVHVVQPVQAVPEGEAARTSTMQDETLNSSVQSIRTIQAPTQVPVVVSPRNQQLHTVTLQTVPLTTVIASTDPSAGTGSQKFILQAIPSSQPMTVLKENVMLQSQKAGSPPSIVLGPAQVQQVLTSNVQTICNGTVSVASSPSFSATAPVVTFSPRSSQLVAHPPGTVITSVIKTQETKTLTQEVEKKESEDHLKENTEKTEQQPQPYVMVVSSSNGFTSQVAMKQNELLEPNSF

## TATGTT
[1]
  binding signal: 1.25 fold enrichment (6-mer frequency, TF over GST control)
[2]
  binding signal: 1.23 fold enrichment (6-mer frequency, TF over GST control)
[3]
  binding signal: 1.22 fold enrichment (6-mer frequency, TF over GST control)
[4]
  binding signal: 1.19 fold enrichment (6-mer frequency, TF over GST control)
[5]
  binding signal: 1.23 fold enrichment (6-mer frequency, TF over GST control)
[6]
  binding signal: 1.23 fold enrichment (6-mer frequency, TF over GST control)
[7]
  binding signal: 1.2 fold enrichment (6-mer frequency, TF over GST control)
[8]
  binding signal: 1.12 fold enrichment (6-mer frequency, TF over GST control)
[9]
  binding signal: 1.19 fold enrichment (6-mer frequency, TF over GST control)
